Data as given in PubChem BioAssay AID2099 (Broad Institute, 2009).
Out of some 330,000 compounds screened, about 230 (0.07%) were called active. The sample as a whole holds a higher share of actives than the screen did. Unmarked numbers belong to inactive results.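 The calls were made as follows: active = more than half of a compound's replicate wells show inhibition beyond 50%, single wells judged on their own value; inconclusive = some, but no more than half, of replicates pass 50% inhibition; inactive = no replicate passes 50% inhibition.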

The molecules below were run against Lysine-specific demethylase 4C (Homo sapiens) (UniProt Q9H3R0) (assay: inhibitors of GASC-1 histone demethylase, primary screen, biochemical, fluorescence, DELFIA europium (AID 2099;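 also: signal counts dimethyl H3K9 product captured on neutravidin plate; 0% = median of DMSO wells and 100% = 0.3 times that DMSO median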)). Conditions: GST-JMJD2C(1-420) H3K9me3 demethylation, at 2.35 µM, active compounds read high.
Lysine-specific demethylase 4C (Homo sapiens), sequence (Q9H3R0 1-420 limits assumed): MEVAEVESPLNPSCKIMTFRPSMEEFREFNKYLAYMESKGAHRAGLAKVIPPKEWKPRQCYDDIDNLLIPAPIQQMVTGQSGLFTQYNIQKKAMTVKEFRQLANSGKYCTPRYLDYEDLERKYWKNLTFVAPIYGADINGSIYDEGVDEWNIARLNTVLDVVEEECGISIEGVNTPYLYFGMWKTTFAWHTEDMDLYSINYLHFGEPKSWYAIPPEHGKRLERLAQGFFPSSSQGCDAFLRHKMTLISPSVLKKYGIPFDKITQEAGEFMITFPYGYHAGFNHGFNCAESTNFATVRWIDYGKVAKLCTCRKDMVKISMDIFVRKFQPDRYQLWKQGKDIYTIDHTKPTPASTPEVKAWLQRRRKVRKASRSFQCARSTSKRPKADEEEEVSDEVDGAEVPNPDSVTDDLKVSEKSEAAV
`CCOc1ccc(-n2c(N)c(C(=O)NCC3CCCO3)sc2=S)cc1` (centres undefined) gave an inhibition of -1.83%. For `CC(C)Cn1c(N2CCN(C(=O)/C=C/c3ccccc3)CC2)nc2ccccc21`, the inhibition was 12%. With `O=C(NCc1cccs1)c1ccc(CS(=O)Cc2ccccc2Cl)o1` (centres undefined) the inhibition was -4.03%. With `CC(=O)Nc1ccc(Nc2ncnc3c2nnn3Cc2ccccc2Cl)cc1` the inhibition was 1.4%. With `CC(C)=CCN1CCN(Cc2cc3ccccc3[nH]2)CC1CCO` (centres undefined) the inhibition was -4.87%. In the case of `Cc1ccc2oc(C(=O)N3CCN(C)C[C@@H]3C(C)C)c(C)c2c1`, the inhibition is reported as -21.1%. `CCCCN(CCCC)CCNC(=O)CN1C(=O)COc2ccc(S(=O)(=O)N3CCOCC3)cc21` was tested, and the inhibition was -8.15%. `O=C(CCCOc1ccccc1)NCc1ccco1` gave an inhibition of 8.15%. `CN(C(=O)c1ccccn1)c1nnc(-c2ccccn2)s1` was tested, and the inhibition was 58.4% (active). With `O=c1c2sccc2nc(SCc2cc(=O)n3ccccc3n2)n1-c1ccc(Br)cc1` the inhibition was -3.21%. `Cc1noc(C)c1C(=O)OCC(=O)N1CCN(S(=O)(=O)c2ccc3ccccc3c2)CC1` was tested, and the inhibition was -0.0421%. Work on `CCC(=O)NC(Nc1cc(C)ccn1)(C(F)(F)F)C(F)(F)F` yielded an inhibition of -10.4%. For `Cc1ccc(CSc2nc3[nH]ncc3c(=O)[nH]2)cc1`, the inhibition was -14.5%. `Cc1cc(NC(=O)[C@H](C)NC(=O)c2ccco2)ccc1Br` gave an inhibition of -9.73%. `COc1ccccc1OCC(=O)Nc1c2c(nn1-c1ccc(F)cc1)CS(=O)(=O)C2` gave an inhibition of -10.7%. With `CCOC(=O)c1sc(-c2cccc([N+](=O)[O-])c2)cc1N` the inhibition was 0.615%. `Cc1cc(C)n(CCNC(=O)CC2C(=O)NCCN2Cc2ccc(C)o2)n1` (centres undefined) was tested, and the inhibition was -19.8%. `O=C(NCN1CCN(CCO)CC1)c1cnccn1` showed an inhibition of -26.1%. With `O=C(c1cc2ccccc2s1)N1CCN(c2ccccn2)CC1` the inhibition was -6.37%. In the case of `CCC(CO)Oc1cc(NC(=O)c2cccc3ccccc23)c2ncn(C(C)C)c2c1` (centres undefined), the inhibition is reported as 51.8% (active). Molecule `CC(C)C[C@@H](N)c1nnc(SCC(=O)c2ccc(Cl)cc2)o1` has an inhibition of -0.106%. `CCOc1ccc(NC(=O)CN(C)CC(=O)NC(C)c2ccccc2)cc1OCC` (centres undefined) was tested, and the inhibition was 2.69%. Molecule `CN1CCN(S(=O)(=O)c2cccc(C(=O)Nc3cccc(S(N)(=O)=O)c3)c2)CC1` has an inhibition of -5.59%. With `CCCN(CCC)C(=O)C1c2ccccc2Oc2ccccc21` the inhibition was 8.4%. `O=C(NCCNc1ccc([N+](=O)[O-])cc1)c1cccc2c(Br)cccc12` gave an inhibition of 7.15%. In the case of `CCc1nc2cccnc2n1-c1ccc(C(=O)O)cc1`, the inhibition is reported as 3.28%. `N#CCc1c(C#N)c(N)nc(N2CCCC2)c1C#N` gave an inhibition of 1.17%. For `COc1cccc(COC(=O)C2CCN(S(=O)(=O)c3cccs3)CC2)c1OC`, the inhibition was -2.56%. `CC(C)C[C@H](NC(=O)C1CCC(CNC(=O)[C@@H]2CCCN2C(=O)OC(C)(C)C)CC1)C(=O)O` (some centres undefined) showed an inhibition of 0.085%. With `COc1ccc(C)cc1S(=O)(=O)Nc1cc2c3c(c1)CCC(=O)N3CCC2` the inhibition was -0.171%. `O=C(Nc1ccc(S(=O)(=O)Nc2ccccn2)cc1)c1ccccc1` gave an inhibition of -2.52%. For `CC1CCCCC1NC(=O)Cn1cnc2c1c(=O)n(C)c(=O)n2C` (centres undefined), the inhibition was 6.58%. `Cc1ccc(NS(=O)(=O)c2ccc(F)cc2)nc1` showed an inhibition of -1.74%. Work on `C/C(=N\NC(=O)CCn1nc(C)cc1C)C(C)(C)C` yielded an inhibition of -1.66%. For `CN(CC1CCCO1)S(=O)(=O)c1ccc(C(=O)Nc2ccc([N+](=O)[O-])cc2)cc1` (centres undefined), the inhibition was -19.5%. Work on `COc1cccc(CN(C)C(=O)CC23CC4CC(CC(C4)C2)C3)c1OC` yielded an inhibition of 8.93%. With `CN1C(=O)c2ccccc2C(C(=O)NCCCN2CCCC2)C1c1c[nH]c2ccccc12` (centres undefined) the inhibition was -5.55%. With `Cc1nc2nc(SCC(=O)Nc3cccc(F)c3)[nH]c2cc1Br` the inhibition was 6.95%. In the case of `COC(=O)c1cc(CNC(=O)CC(C)c2ccccc2)ccc1OC` (centres undefined), the inhibition is reported as -9.06%. `CN(C)/C=N/c1cc(=O)n(C)c(=O)n1CC1CC1` showed an inhibition of -0.734%. `O=C(NCc1ccccc1Cl)NC(=O)c1csc([N+](=O)[O-])c1` was tested, and the inhibition was -1.75%. In the case of `COc1ccc(NS(=O)(=O)c2ccc(N3CCN(CCO)CC3)c([N+](=O)[O-])c2)cc1`, the inhibition is reported as 1.9%. In the case of `COc1ccccc1CCC(=O)NNC(=O)c1ccncc1`, the inhibition is reported as -2.82%. For `CCOc1ncccc1C(=O)OCC(=O)Nc1cccc(S(=O)(=O)N2CCCCCC2)c1`, the inhibition was 3.84%. `O=C(/C=C/c1cccs1)c1cc(Cl)ccc1OC(=O)N1CCOCC1` gave an inhibition of 98.5%. Work on `Cc1cc(C)c(S(=O)(=O)N2CCOCC2)cc1C` yielded an inhibition of 8.81%. For `CCCCN1CCNC1=S`, the inhibition was 0.223%. For `COc1cc(NC(=O)c2ccccc2)c(OC)cc1NC(=O)Cc1ccccc1`, the inhibition was 0.759%. `COc1ccc(F)c(-c2nc(CN3CCC(c4ccccc4)CC3)c(C)o2)c1` was tested, and the inhibition was -8.87%. Molecule `O=C(c1ccc(S(=O)(=O)N2CCCC2)cc1)N1CCN(c2ccccc2F)CC1` has an inhibition of 5.37%. `CC(C)CCN1CCN(Cc2cn[nH]c2C2CCCCC2)CC1CCO` (centres undefined) gave an inhibition of -11.2%. `COc1cccc(-c2nnc(N(C)C(=O)c3ccno3)s2)c1` was tested, and the inhibition was -39.9%. `C[C@H](C(=O)CC(=O)OC(C)(C)C)[C@H](O)c1ccc(C(F)(F)F)cc1` showed an inhibition of 1.41%. `COc1cc2nc(CN(C)Cc3ccc(F)cc3)[nH]c(=O)c2cc1OC` gave an inhibition of -7.12%. Work on `CC(=O)NC1=NN(C(C)=O)C(C)(c2ccc(Cl)s2)S1` (centres undefined) yielded an inhibition of -13.4%. `Cc1nn(Cc2ccc(F)cc2)c(C)c1NC(=O)c1noc2c1CCc1ccccc1-2` showed an inhibition of -8.11%. For `CC1=C(C(=O)N(C)C)C(c2ccccc2OC(F)F)NC(=O)N1` (centres undefined), the inhibition was 6.88%. In the case of `Cc1ccccc1CN1C[C@@H]2C[C@@H](c3ccc4nsnc4c3)N3CCC[C@@]23C1=O`, the inhibition is reported as 10.6%. `Cc1ccc2nc(C)c3c(c2c1)N(c1ccccc1)CC3` showed an inhibition of 0.549%. `CCN1N=C(c2ccccc2)CCC1=O` gave an inhibition of 2.88%. `CCN1C(=O)C(=O)N(CC(=O)Nc2cc(C)ccc2C)C1=O` showed an inhibition of 8.4%. With `O=C(CN1CCCCCC1)Nc1ccc(Br)cc1Br` the inhibition was 7.23%. Work on `COC(=O)c1cc(C(=O)NC(C)C2CC3CCC2C3)cc([N+](=O)[O-])c1` (centres undefined) yielded an inhibition of -12.5%. Molecule `CN(C(=O)CSc1cccc[n+]1[O-])C1CCCCC1` has an inhibition of -11.4%. With `CCc1ccc(-c2nnn(Cc3nc4ccccc4s3)n2)cc1` the inhibition was 51.2%. For `O=C(COc1ccc(Cl)cc1Cl)NCCCNC(=O)c1cnccn1`, the inhibition was -5.15%. With `CCc1ccc(N2CC(C(=O)N3CCCCCC3)CC2=O)cc1` (centres undefined) the inhibition was 1.98%. `NS(=O)(=O)c1ccc(NC(=S)NNC(=O)c2cccs2)cc1` was tested, and the inhibition was 0.859%. With `Cc1nnc(SC(C(=O)c2ccccc2)c2ccccc2)[nH]c1=O` (centres undefined) the inhibition was -3.86%. Work on `O=C(O)CCCn1cc(NC(=O)COc2cccc(Cl)c2)cn1` yielded an inhibition of -414%. `CCC(C)(C(=O)NC1CCCCC1)N(C)C(=O)c1ccc2c(c1)OCO2` (centres undefined) showed an inhibition of 10.3%. For `COc1cc2c(cc1OC)CC1(CCCCC1)N=C2`, the inhibition was 2.64%. `CCCCCOC(=O)C1=C(C)Nc2nnnn2C1c1ccc(OC)c(OC)c1OC` (centres undefined) showed an inhibition of -7.05%. `CCC(CO)Oc1cc(NC(=O)c2cccc(F)c2)c2ncn(C(C)C)c2c1` (centres undefined) showed an inhibition of -5.85%. For `CN(/C(=N/S(=O)(=O)c1cccs1)c1ccccc1)c1ccc(O)cc1`, the inhibition was -2.26%. With `Cc1ccc(C(=O)CN2C(=O)NC3(CCOc4ccccc43)C2=O)s1` (centres undefined) the inhibition was 0.803%. For `CCC(C(=O)NCCC(C)C)N(Cc1ccccc1Cl)C(=O)c1snc(C(N)=O)c1N` (centres undefined), the inhibition was -1.98%. Molecule `COC(=O)c1c(NC(=O)CN(c2ccc(C)c(C)c2)S(C)(=O)=O)sc2c1CCCC2` has an inhibition of 5.54%. `Cc1ccc(C2=NN(C)c3nc4ccccc4n3C2)cc1` was tested, and the inhibition was 4.06%. `CCOC(=O)C1=C(COC(=O)[C@H](C)NS(=O)(=O)c2ccccc2F)NC(=O)NC1C` (some centres undefined) gave an inhibition of 0.99%. `COc1ccc(C2(CNC(=O)Cc3ccc(OC)c(OC)c3)CCCC2)cc1` was tested, and the inhibition was -23.7%. Work on `CCCC(=O)N1CCN(c2nnc(-c3ccc(C)cc3)c3ccccc23)CC1` yielded an inhibition of -13.5%. Molecule `CCC1(C)N(O)C(C)(C)C(c2ccc(OC)cc2)=[N+]1[O-]` (centres undefined) has an inhibition of 1.82%. In the case of `COc1cccc(OC)c1C(=O)OCC(=O)/C(C#N)=C(\C)N`, the inhibition is reported as -25.5%. `COc1ccc(CNC(=O)C(=O)N2CCC3(CC2)OCCN3S(=O)(=O)c2ccc(C)cc2)cc1` was tested, and the inhibition was 28.1%. Work on `O=C1CCC(=O)N1CCOP1(=O)COc2ccccc2OC1` yielded an inhibition of 2.42%. `O=C(CSc1nc(=O)n2ccccc2n1)Nc1ccc2c(c1)OCCO2` was tested, and the inhibition was -1.16%. In the case of `O=C1Nc2cc(Cl)c(Cl)cc2N(O)N1c1ccccc1Cl`, the inhibition is reported as -2.09%. `CCOc1ccccc1NC(=O)NC1CCCCCCC1` gave an inhibition of 3.73%.
